The list is not random: actives were taken first. Their share in the collection is about 9.2%.
LMNA splice mod – qHTS Assay for Modulators of Lamin A Splicing. Potency, µM (highest dose often 46.1 µM), inactives show top-dose ratio change, negative = inhibition, usual class: inhibitors. HeLa LMNA splicing GFP/RFP minigene ratio, 48 h. 200,000 tested, 0.01% active; active = well fitted inhibition curve with a large enough effect in the signal ratio, with a control signal flat, not every such curve was filed as active; inconclusive = small, poorly fitted or top-dose-only effect, or effect the other way, or a change in a side signal; the % refers to the signal ratio; note: % is set by controls: 0 for no effect and ±100 for the full control effect
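S3 HeLa cells stably expressing lamin A-EGFP splicing minigene plus DsRed2, 600 cells/well, 48 h compound exposure at 37C. Laser-scanning cytometry; analysed as GFP (500-530 nm)/RFP (575-640 nm) total intensity ratio; 0.5% DMSO vehicle.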
ALDH1A1 inh – qHTS Assay for Inhibitors of Aldehyde Dehydrogenase 1 (ALDH1A1); Aldehyde dehydrogenase 1A1 (Homo sapiens), P00352; Purified ALDH1A1, NADH fluorescence, propionaldehyde substrate; Potency, µM (series often up to 75.3 µM), inactives show top-dose activity, negative = inhibition, hits mostly inhibitors; 220,000 tested, 7.3% active; AID 1030, 2008;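 note: plate controls were no enzyme wells and a reference inhibitor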
HTT cytoprotect – qHTS Multiplex Assay to Identify Dual Action Probes in a Cell Model of Huntington: Cytoprotection (ATP). PC12 HTT-Q103 induced, cytoprotection, ATP luminescence, 40 h. Potency, µM (highest dose often 56.4 µM), for inactives: cytoprotection (ATP increase), hits mostly activators. 230,000 tested, 0.14% active. AID 1471, 2008; active = well fitted curve in the direction sought with a large enough effect; inconclusive = small, poorly fitted or top-dose-only effect, or another doubt; inactive = no such curve, though single readings can be large; an effect the other way counts as inactive or inconclusive; note: % of control where 0% means no effect; nearly all actives have a fitted effect of over 45% in size
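ATP quantification (ATPlite) reports survival of PC12 cells in which tebufenozide, 100 nM final, switches on Htt exon 1 with 103 glutamines linked to GFP; compounds are titrated.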
HTT aggregate – qHTS Multiplex Assay to Identify Dual Action Probes in a Cell Model of Huntington: Aggregate Formation (GFP); PC12 HttQ103-GFP aggregates, Acumen cytometry, 40 h; Potency, µM (top dose mostly 46.1 µM), inactives show top-dose activity change, negative = inhibition, actives largely listed as inhibitors; 220,000 tested, 1.1% active; AID 1688, 2009; active = well fitted curve in the direction sought with a large enough effect; inconclusive = small, poorly fitted or top-dose-only effect, or another doubt; inactive = no such curve, though single readings can be large; an effect the other way counts as inactive or inconclusive; note: % is set by controls: 0 for no effect and ±100 for the full control effect; nearly all actives have a fitted effect of over 60% in size
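Aggregate formation scored by laser-scanning cytometer (488 excitation, 500–530 emission) in lysed PC12 cells expressing Q103-GFP after 100 nM tebufenozide induction; library tested in dose series, with ATPLite reagent added in the multiplex.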
JMJD2E inh – qHTS Assay for Inhibitors of Human Jumonji Domain Containing 2E (JMJD2E); JMJD2E catalytic domain, FDH-coupled NADH fluorescence (FDH is formaldehyde dehydrogenase); AID 2147, 2009; Potency, µM (top dose mostly 57.1 µM), for inactives: at the highest dose activity change, negative = inhibition, hits mostly inhibitors; 230,000 tested, 1.6% active; Lysine-specific demethylase 4E (Homo sapiens), B2RXH2;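 note: 0% = wells with enzyme and -100% = buffer wells without enzyme; nearly all actives have a fitted effect of over 50% in size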
Target sequence (B2RXH2 1-337 limits assumed): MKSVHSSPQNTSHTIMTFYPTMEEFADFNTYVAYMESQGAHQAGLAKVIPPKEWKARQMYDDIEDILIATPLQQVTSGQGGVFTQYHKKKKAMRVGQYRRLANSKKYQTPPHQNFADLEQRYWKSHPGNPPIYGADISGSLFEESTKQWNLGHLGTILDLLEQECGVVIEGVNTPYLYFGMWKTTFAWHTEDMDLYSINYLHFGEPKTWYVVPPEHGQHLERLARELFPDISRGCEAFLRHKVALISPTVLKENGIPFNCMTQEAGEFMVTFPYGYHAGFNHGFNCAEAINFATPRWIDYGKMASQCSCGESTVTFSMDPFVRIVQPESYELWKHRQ
HPGD block – qHTS Assay for Inhibitors of HPGD (15-Hydroxyprostaglandin Dehydrogenase) | purified HPGD, NADH fluorescence kinetic, PGE2 substrate | Potency, µM, for inactives: at the top dose activity change, negative = inhibition, actives largely listed as inhibitors | 150,000 tested, 4.3% active | AID 894, 2007; note: % is set by controls: 0 for no effect and ±100 for the full control effect
Target sequence (P15428 whole entry, looked up): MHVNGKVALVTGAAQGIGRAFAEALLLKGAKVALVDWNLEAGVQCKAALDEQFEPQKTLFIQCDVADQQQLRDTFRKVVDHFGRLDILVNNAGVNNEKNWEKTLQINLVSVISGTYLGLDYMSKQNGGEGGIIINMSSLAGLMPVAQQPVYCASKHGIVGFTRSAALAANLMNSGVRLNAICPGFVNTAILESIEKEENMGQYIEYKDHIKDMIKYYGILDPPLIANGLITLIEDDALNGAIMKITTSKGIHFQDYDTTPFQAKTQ
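NADH formation kinetics: reaction with 30 uM PGE2 and 1 mM NAD+ (final), 20 nM enzyme, Tris-HCl pH 8 with Tween 20, after 15 min compound preincubation at room temperature. Fluorescence change, last versus first of five reads.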
* = called active by the depositor; ? = inconclusive; / = not tested or not shown; [ ] = another dose, or the depositor's remark. Unless noted, calls come from the whole dose curve; as a rule, active = well fitted inhibition curve with a large enough effect (not every such curve was filed as active); inconclusive = small, poorly fitted or top-dose-only effect, or another doubt; inactive = no such curve, though single readings can be large or run the other way. Potency is the fitted concentration of half-maximal effect.

SMILES	LMNA splice mod	ALDH1A1 inh	HTT cytoprotect	HTT aggregate	JMJD2E inh	HPGD block
Cc1cc(N2CCN(Cc3cn(C)nc3-c3ccccc3F)CC2)cc(C)n1	7%[46 µM]	?	-24%[10 µM]	-4%[9.22 µM]	-7%	/
S=c1[nH]nc(COc2ccccc2)n1/N=C/c1cccnc1	-4%	-13%	14%[0.074 µM]	17%	-4%	14µM*
Fc1cccc(Cl)c1CNc1ccc(N2CCCC2)cc1	-3%[46 µM]	?	?	-13%	11µM*	/
CCCn1c(CN2CCN(c3cccc(Cl)c3)CC2)nc2c1c(=O)n(C)c(=O)n2C	-14%	?	-128%	5.6µM*	-1%	-2%
O/N=C(\c1ccc(Cl)cc1)c1cc2ccccc2o1	?	6%	2%	?	-5%	25µM*
CC(c1ccccc1)N1CCN(C(=O)CCl)CC1 (configuration not stated)	/	0.45µM*	-22%	-22%	-1%	/
Clc1ccc(NCn2cncn2)nc1	-1%	19µM*	-2%	12%	-5%	?
NC(=O)c1ncn([C@@H]2O[C@@H](CO)[C@@H](O)[C@H]2O)n1	/	/	-12%[1.9 µM]	/	/	/
O=C(CC1S/C(=N\S(=O)(=O)c2ccccc2)N(c2ccccc2)C1=O)Nc1ccc(F)cc1 (configuration not stated)	-16%	25µM*	3%[10 µM]	6%	-3%	-9%
CSCCC(N)C(=O)O (configuration not stated)	?	7%	-35%	8%	/	0%
Cn1c(=O)c(CCc2ccccc2)nc2cnc(Oc3ccccc3)nc21	/	8.9µM*	-3%	/	/	-16%
O=C(COc1ccccc1)N1CCN(c2ncccn2)CC1	/	-4%	-22%	18%	?	/
CN(CCO)c1cc(Sc2nc3ccccc3s2)c2nonc2c1[N+](=O)[O-]	?	25µM*	-73%	5%	-4%	?
Cc1cccc(NS(=O)(=O)c2cccs2)c1	14%	9%	9%	-15%	6%	28µM*
Cc1ccc(N2C(=O)C3C(C2=O)C2C=CC3C23CC3)c([N+](=O)[O-])c1 (configuration not stated)	1%[46 µM]	2.5µM*	-48%	-14%	6%	/
O=C(Nc1ccccc1)N1CC[C@@]2(CCCN(C(=O)c3cnccn3)C2)C1	/	12%	?	/	/	-8%
[O-][n+]1onc2c1CCC(=N/O)/C2=N\Nc1ccccc1	/	3.5µM*	3%[10 µM]	4%[9.22 µM]	14%	/
NCC(=O)Nc1ccccc1	/	3%[13.5 µM]	-8%[10 µM]	/	/	-4%
CCN(Cc1ccncc1)S(=O)(=O)c1ccc(C(C)=O)cc1	?	7.9µM*	-9%[10 µM]	?	-4%	-29%
Cc1cc[n+](-c2[nH]c(=O)sc2/C=N/N=C(\[O-])c2ccccc2)cc1C	3%[46 µM]	22µM*	-50%	22%	-22%	/
Cc1csc(NC(=O)C2CC(=O)N(Cc3ccco3)C2)n1 (configuration not stated)	-11%[46 µM]	1%	1.1µM*	0.63µM*	1%	/
Cc1cc(C(=O)CSc2nnc(-c3ccco3)o2)c(C)n1Cc1ccco1	-24%	?	-13%[10 µM]	2%	-3%	-3%
CCN1CCN(CC(=O)Nc2ccc(Cl)c(S(=O)(=O)N(C)C)c2)CC1	/	3.5µM*	-2%	18%	-4%	/
NC1=NC(=O)/C(=C/c2ccsc2)S1	-12%[46 µM]	7%	-13%	-21%	-1%	/
O=C1CCCC(O)=C1Sc1ccccc1C(=O)O	/	-5%	-37%	11%[9.22 µM]	0%	/
SMILES	LMNA splice mod	ALDH1A1 inh	HTT cytoprotect	HTT aggregate	JMJD2E inh	HPGD block
Cc1cccn2c(=O)c(/C=N/O)c(N3CCCCC3)nc12	14%	?	-6%	7%	-28%	2µM*
COc1ccc(-n2c(C)nc3cc(C(=O)NCCN4CCOCC4)ccc32)cc1	9%	8%	6%[10 µM]	-6%	-4%	-5%
COc1ccc(NC(=O)COC(=O)CCCOc2ccc(Cl)cc2Cl)cc1	-8%	0%	7%[10 µM]	16%	-3%	-13%
Cc1cccc(OCC(=O)Nc2ccc(N3CCN(C(=O)c4ccccc4)CC3)cc2)c1	?	?	7%[0.074 µM]	13µM*	-12%	-13%
CCOc1ccc(C(=O)NCCC2=CCCCC2)cc1OCC	-5%[46 µM]	25µM*	-28%	6%	-27%	/
O=C(NC(NNc1ccc([N+](=O)[O-])cc1)(C(F)(F)F)C(F)(F)F)c1ccc(Cl)cc1	-2%	?	-37%	?	-9%	16µM*
CC(=O)Nc1ccc(C2=NN(C)C(=NCc3ccccc3)SC2)cc1	5%[46 µM]	2.8µM*	-15%	9%	-8%	/
Cc1ccc(/C=c2\sc3n(c2=O)CN(c2cccc(Br)c2)CN=3)o1	0%	20µM*	14%	-15%	-21%	-12%
O=[N+]([O-])c1cccc(-c2cc3cccc[n+]3cc2-c2cccc([N+](=O)[O-])c2)c1	-6%	-4%	/	-7%	9%	5%
COc1ccc(-n2c(=O)cnc3cnc(OC)nc32)cc1	-3%	22µM*	-70%	/	/	/
Cc1ccc(C(=O)Nc2cc([N+](=O)[O-])ccc2C)cc1	/	13%	?	?	-9%	/
O=S(=O)(c1cc(Cl)ccc1Cl)N1CCCC1	26%	0.089µM*	11%[10 µM]	-10%	-2%	-15%
COc1ccc(CCNC(=O)COC(=O)Cn2cnc3ccccc32)cc1OC	-8%[46 µM]	?	-19%	-6%	1%	/
CC(=O)SC[C@@H](Cc1ccccc1)C(=O)NCC(=O)OCc1ccccc1	-14%	-13%[20.9 µM]	1%[40.3 µM]	29%[20.6 µM]	5%[25.5 µM]	-2%
C[C@H]1[C@H](C)CC[C@]2(C(=O)O)CC[C@]3(C)C(=CCC4[C@@]5(C)C[C@@H](O)[C@H](O)[C@@](C)(CO)[C@@H]5CC[C@]43C)[C@H]12 (some centres not stated)	/	4%	-7%[1.9 µM]	/	2%	-4%
N#Cc1c(NC(=O)CCCC(=O)O)sc2c1CCCCC2	5%	?	-11%[10 µM]	6%	-1%	-22%
COc1cccc(CN(CC2CCCO2)C(=O)c2cc3ccccc3oc2=O)c1 (configuration not stated)	-7%[46 µM]	16µM*	-3%[10 µM]	10%[9.22 µM]	-17%	/
CS(=O)(=O)Nc1cccc(-c2ccc3ncnc(NC4CC4)c3c2)c1	?	7%	-63%	/	/	/
COc1ccccc1N1C(=O)N(CC(=O)C(C)(C)C)c2ccccc2S1(=O)=O	-1%[46 µM]	/	/	/	/	/
COc1cc(NC(=O)CSc2nc3nc(C)c(Cc4ccc(C)cc4)c(C)n3n2)cc(OC)c1	11%[46 µM]	/	/	/	/	/
COc1cccc(-c2cn3nc4c(nc3n2)CCCC4)c1	6%	?	-154%[0.074 µM]	3%	22µM*	-14%

From PubChem BioAssay
